About 8,800 targets were measured; listed, in parts, are those with a hit and a random draw of the rest. About 0.5% of all pairs of compound and target were hits.
Columns and labels:
Experiment in all cases: log2 fold change, soluble protein after heating vs DMSO (PISA); higher = thermal stabilisation; K562 lysate, 10 uM; active = over 0.2 and 3.5 SD of the protein, either way, in both replicates (recomputed)
[1] = compound: C1=CC=C(C=C1)[C@H](COC2=CC3=C(C=C2)NC(=O)N3)NC(=O)C4=CC=CN(C4=O)CC5=CC(=C(C=C5)F)F
Method in brief: (§1)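 Values give the log-two fold change in thermal stability against solvent controls, from duplicates. Crude K562 extract at 1 mg/mL protein, made by dounce homogenisation in PBS pH 7.4 with 1 mM MgCl2, was treated with 10 μM compound for 30 min. After 3 min heating across 48°C-58°C, aliquots were pooled, adjusted to 0.5% NP-40 at 4°C and centrifuged at 21,000xg for 90 min. The supernatant was measured by TMTpro 16plex LC-MS/MS with channel sums equalised.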

[2] = compound: CC1=C(SC2=C1C(=N[C@H](C3=NN=C(N32)C)CC(=O)N)C4=CC=C(C=C4)Cl)C
Method in brief: as §1

[3] = compound: CC1=C2C(=CC=C1)N=C(N(C2=O)C3=CC=CC=C3C)CN4C=NC5=C(N=CN=C54)N
Method in brief: as §1

[4] = compound: Cc1sc2c(c1C)C(c1ccc(Cl)cc1)=N[C@@H](CC(=O)OC(C)(C)C)c1nnc(C)n1-2
Method in brief: as §1

[5] = compound: c1ccc([C@@H]2C[C@H]2NC2CCNCC2)cc1
Method in brief: as §1

Measured: log2 fold change

DNAH5 (UniProt Q8TE73)
inactive: [1] -0.019 | [2] 0.018 | [3] 0.007 | [4] -0.087 | [5] -0.216

CTPS2 (UniProt Q9NRF8)
inactive: [1] -0.001 | [2] -0.009 | [3] -0.008 | [4] 0.004 | [5] 0

CLUH, A0A494C0R8
inactive: [1] 0.014 | [2] 0.118 | [3] 0.133 | [4] -0.116 | [5] 0.132

DNAH10 (UniProt Q8IVF4)
inactive: [1] 0.069 | [2] 0.014 | [3] 0.095 | [4] -0.081 | [5] -0.274

CXXC1 isoform 2 (UniProt Q9P0U4)
inactive: [1] 0.006 | [2] 0.07 | [3] 0.032 | [4] -0.173 | [5] 0.029

DNAJC5 (UniProt Q9H3Z4)
Sequence of UniProt Q9H3Z4 (Q9H3Z4 whole entry, looked up): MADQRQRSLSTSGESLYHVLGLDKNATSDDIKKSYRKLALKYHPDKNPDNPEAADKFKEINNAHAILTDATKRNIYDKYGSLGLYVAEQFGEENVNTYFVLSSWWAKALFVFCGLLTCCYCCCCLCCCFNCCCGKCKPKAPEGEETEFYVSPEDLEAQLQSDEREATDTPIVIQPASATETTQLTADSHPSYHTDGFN
inactive: [1] 0.032 | [2] -0.015 | [3] -0.034 | [4] 0.009 | [5] -0.308

CSTB (UniProt P04080)
inactive: [1] -0.031 | [2] -0.018 | [3] -0.032 | [4] -0.071 | [5] -0.146

CHUK (UniProt O15111)
inactive: [1] -0.02 | [2] 0.032 | [3] 0 | [4] -0.026 | [5] 0.015

COG6 (UniProt Q9Y2V7)
Sequence of UniProt Q9Y2V7 (Q9Y2V7 whole entry, looked up): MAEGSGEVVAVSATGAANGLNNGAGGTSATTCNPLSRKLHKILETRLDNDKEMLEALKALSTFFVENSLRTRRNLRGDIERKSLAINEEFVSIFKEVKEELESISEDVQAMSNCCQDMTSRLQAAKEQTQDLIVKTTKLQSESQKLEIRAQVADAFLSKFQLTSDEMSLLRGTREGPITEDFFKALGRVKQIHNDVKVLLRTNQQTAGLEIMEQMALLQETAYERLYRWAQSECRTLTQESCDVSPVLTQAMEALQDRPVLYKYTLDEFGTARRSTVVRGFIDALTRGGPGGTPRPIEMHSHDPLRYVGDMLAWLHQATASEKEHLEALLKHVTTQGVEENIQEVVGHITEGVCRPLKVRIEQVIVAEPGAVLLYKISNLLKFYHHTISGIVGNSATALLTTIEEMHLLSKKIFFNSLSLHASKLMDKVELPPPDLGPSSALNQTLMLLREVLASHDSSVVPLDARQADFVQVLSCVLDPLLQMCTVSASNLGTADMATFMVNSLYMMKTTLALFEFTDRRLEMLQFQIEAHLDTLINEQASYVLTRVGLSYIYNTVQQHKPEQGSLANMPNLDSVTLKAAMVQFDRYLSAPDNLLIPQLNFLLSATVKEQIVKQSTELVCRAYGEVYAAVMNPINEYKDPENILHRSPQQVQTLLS
inactive: [1] -0.023 | [2] 0.011 | [3] 0.029 | [4] -0.032 | [5] 0.069

CMSS1 (UniProt Q9BQ75)
inactive: [1] 0.035 | [2] -0.069 | [3] -0.017 | [4] -0.023 | [5] 0.106

CNOT2 (UniProt Q9NZN8)
inactive: [1] 0.019 | [2] -0.016 | [3] -0.019 | [4] -0.004 | [5] 0.008

COMT (UniProt P21964)
inactive: [1] -0.007 | [2] -0.01 | [3] -0.016 | [4] 0.062 | [5] 0.054

DOCK10 (UniProt Q96BY6)
inactive: [1] 0.053 | [2] -0.018 | [3] 0.062 | [4] -0.109 | [5] -0.491

DNAJC1 (UniProt Q96KC8)
inactive: [1] -0.113 | [2] -0.021 | [3] 0.039 | [4] -0.011 | [5] 0.021

COQ9 (UniProt O75208)
inactive: [1] -0.102 | [2] -0.069 | [3] 0.026 | [4] 0.015 | [5] 0.08

DDB2 (UniProt Q92466)
inactive: [1] -0.025 | [2] -0.026 | [3] 0.034 | [4] -0.027 | [5] 0.006

DOCK7 (UniProt Q96N67)
inactive: [1] 0.071 | [2] 0.095 | [3] -0.017 | [4] -0.011 | [5] 0.012

CLASP2 isoform 3 (UniProt O75122)
inactive: [1] 0.002 | [2] -0.028 | [3] 0.079 | [4] -0.003 | [5] -0.061

DDA1 (UniProt Q9BW61)
inactive: [1] 0.073 | [2] 0.024 | [3] -0.016 | [4] -0.003 | [5] 0.029

DGCR8 (UniProt Q8WYQ5)
inactive: [1] -0.05 | [2] 0.063 | [3] 0.004 | [4] 0.029 | [5] 0.017

COG3 (UniProt Q96JB2)
inactive: [1] -0.03 | [2] -0.015 | [3] 0.016 | [4] 0.033 | [5] 0.019

CNOT4 isoform 9 (UniProt O95628)
inactive: [1] -0.173 | [2] 0.081 | [3] -0.014 | [4] -0.066 | [5] -0.551

CHEK1 (UniProt O14757)
inactive: [1] 0.025 | [2] 0.021 | [3] 0.006 | [4] -0.04 | [5] 0

DLG3 isoform 2 (UniProt Q92796)
Sequence of UniProt Q92796 (Q92796 whole entry, looked up): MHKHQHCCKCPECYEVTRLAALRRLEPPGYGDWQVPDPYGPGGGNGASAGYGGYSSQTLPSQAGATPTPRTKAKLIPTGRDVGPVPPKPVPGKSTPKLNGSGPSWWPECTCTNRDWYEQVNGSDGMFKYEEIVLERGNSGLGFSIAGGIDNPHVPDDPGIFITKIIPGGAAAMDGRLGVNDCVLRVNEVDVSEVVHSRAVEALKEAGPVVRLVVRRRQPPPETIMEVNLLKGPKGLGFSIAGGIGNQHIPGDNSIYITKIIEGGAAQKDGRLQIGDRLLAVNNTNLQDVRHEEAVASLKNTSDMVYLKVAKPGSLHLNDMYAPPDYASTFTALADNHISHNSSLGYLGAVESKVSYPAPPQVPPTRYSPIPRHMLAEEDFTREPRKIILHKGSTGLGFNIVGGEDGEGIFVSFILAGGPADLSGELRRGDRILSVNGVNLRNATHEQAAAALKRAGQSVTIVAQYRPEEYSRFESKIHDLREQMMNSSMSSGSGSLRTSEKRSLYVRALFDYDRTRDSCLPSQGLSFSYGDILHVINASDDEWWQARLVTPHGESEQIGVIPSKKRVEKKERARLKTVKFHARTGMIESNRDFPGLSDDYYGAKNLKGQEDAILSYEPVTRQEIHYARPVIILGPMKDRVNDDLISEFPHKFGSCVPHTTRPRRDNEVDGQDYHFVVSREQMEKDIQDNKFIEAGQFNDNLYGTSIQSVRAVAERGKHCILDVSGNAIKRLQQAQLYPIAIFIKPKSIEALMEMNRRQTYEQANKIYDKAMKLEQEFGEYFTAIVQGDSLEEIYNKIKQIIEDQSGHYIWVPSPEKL
inactive: [1] 0 | [2] -0.082 | [3] -0.085 | [4] 0.019 | [5] 0.048

DHRS13 (UniProt Q6UX07)
Sequence of UniProt Q6UX07 (Q6UX07 whole entry, looked up): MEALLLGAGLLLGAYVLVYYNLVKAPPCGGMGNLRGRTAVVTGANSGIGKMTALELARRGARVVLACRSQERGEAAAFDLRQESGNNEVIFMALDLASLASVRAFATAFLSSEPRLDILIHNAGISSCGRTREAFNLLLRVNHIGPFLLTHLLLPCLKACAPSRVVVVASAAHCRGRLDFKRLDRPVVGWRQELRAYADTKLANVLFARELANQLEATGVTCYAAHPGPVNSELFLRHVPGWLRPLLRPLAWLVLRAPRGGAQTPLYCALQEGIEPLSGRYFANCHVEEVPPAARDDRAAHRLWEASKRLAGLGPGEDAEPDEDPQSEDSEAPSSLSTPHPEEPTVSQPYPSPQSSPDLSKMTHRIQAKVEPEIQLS
inactive: [1] -0.13 | [2] 0.059 | [4] -0.099

COX7B (UniProt P24311)
inactive: [3] -0.031 | [4] -0.027 | [5] -0.075

CLASP2 (UniProt O75122)
inactive: [1] 0.16 | [2] -0.248 | [3] -0.105 | [5] 0.002

DLGAP5 isoform 3 (UniProt Q15398)
inactive: [1] -0.167 | [2] 0.031 | [4] -0.036 | [5] 0.021

CNNM2 (UniProt Q9H8M5)
Sequence of UniProt Q9H8M5 (Q9H8M5 whole entry, looked up): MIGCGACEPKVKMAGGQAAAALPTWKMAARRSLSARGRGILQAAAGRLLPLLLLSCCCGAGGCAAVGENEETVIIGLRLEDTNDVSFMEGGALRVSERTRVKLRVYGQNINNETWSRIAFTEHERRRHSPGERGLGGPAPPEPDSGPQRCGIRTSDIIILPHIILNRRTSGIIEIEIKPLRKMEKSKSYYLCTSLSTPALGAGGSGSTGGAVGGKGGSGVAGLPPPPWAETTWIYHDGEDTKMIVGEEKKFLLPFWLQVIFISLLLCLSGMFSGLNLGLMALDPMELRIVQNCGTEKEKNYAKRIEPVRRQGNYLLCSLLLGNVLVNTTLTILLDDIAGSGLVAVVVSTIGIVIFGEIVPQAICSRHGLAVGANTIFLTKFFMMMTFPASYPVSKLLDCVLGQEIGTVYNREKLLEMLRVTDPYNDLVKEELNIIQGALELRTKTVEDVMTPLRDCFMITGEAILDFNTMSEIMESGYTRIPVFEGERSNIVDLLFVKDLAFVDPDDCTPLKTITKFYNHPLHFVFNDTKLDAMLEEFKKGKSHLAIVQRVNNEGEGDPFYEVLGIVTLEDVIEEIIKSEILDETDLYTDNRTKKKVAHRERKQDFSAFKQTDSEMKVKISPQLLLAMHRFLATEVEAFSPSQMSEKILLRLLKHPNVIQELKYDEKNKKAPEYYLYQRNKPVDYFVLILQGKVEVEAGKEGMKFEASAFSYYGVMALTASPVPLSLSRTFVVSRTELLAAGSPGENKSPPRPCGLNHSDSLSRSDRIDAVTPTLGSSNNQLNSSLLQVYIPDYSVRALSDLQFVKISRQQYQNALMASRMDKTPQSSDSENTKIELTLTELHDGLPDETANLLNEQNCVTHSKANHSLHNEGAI
inactive: [3] 0.041 | [4] 0.034 | [5] 0.014

CUX1 isoform 2 (UniProt Q13948)
Sequence of UniProt Q13948 (Q13948 whole entry, looked up): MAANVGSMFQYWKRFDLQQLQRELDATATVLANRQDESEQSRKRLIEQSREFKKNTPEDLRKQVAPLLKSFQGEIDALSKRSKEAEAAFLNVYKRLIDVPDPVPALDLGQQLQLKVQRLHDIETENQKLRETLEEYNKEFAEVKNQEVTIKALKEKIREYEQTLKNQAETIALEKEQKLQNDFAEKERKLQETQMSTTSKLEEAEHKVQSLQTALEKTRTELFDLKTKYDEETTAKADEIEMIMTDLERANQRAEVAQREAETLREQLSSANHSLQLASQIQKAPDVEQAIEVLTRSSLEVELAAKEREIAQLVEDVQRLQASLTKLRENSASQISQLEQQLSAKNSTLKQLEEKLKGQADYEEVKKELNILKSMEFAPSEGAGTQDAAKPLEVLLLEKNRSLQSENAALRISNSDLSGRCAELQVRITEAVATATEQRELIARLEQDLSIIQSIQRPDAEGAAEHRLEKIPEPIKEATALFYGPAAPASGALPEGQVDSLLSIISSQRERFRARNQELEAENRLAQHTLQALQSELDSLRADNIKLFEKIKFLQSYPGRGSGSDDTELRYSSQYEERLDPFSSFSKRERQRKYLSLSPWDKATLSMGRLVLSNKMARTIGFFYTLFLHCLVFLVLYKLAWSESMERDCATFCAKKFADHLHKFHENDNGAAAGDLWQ
inactive: [3] 0.03 | [4] 0.075 | [5] 0.193

CRLS1 (UniProt Q9UJA2)
inactive: [1] -0.349 | [2] 0.044 | [5] 0.065

CHMP4A (UniProt H0YIN6)
inactive: [1] 0.032 | [2] 0.166 | [4] -0.222 | [5] -0.12

CSRP2 (UniProt Q16527)
inactive: [1] -0.031 | [2] -0.018 | [5] 0.003

COL6A3 (UniProt P12111)
inactive: [1] -0.008 | [2] -0.04 | [4] -0.079 | [5] 0.13

DAPK1 isoform 3 (UniProt P53355)
Sequence of UniProt P53355 (P53355 whole entry, looked up): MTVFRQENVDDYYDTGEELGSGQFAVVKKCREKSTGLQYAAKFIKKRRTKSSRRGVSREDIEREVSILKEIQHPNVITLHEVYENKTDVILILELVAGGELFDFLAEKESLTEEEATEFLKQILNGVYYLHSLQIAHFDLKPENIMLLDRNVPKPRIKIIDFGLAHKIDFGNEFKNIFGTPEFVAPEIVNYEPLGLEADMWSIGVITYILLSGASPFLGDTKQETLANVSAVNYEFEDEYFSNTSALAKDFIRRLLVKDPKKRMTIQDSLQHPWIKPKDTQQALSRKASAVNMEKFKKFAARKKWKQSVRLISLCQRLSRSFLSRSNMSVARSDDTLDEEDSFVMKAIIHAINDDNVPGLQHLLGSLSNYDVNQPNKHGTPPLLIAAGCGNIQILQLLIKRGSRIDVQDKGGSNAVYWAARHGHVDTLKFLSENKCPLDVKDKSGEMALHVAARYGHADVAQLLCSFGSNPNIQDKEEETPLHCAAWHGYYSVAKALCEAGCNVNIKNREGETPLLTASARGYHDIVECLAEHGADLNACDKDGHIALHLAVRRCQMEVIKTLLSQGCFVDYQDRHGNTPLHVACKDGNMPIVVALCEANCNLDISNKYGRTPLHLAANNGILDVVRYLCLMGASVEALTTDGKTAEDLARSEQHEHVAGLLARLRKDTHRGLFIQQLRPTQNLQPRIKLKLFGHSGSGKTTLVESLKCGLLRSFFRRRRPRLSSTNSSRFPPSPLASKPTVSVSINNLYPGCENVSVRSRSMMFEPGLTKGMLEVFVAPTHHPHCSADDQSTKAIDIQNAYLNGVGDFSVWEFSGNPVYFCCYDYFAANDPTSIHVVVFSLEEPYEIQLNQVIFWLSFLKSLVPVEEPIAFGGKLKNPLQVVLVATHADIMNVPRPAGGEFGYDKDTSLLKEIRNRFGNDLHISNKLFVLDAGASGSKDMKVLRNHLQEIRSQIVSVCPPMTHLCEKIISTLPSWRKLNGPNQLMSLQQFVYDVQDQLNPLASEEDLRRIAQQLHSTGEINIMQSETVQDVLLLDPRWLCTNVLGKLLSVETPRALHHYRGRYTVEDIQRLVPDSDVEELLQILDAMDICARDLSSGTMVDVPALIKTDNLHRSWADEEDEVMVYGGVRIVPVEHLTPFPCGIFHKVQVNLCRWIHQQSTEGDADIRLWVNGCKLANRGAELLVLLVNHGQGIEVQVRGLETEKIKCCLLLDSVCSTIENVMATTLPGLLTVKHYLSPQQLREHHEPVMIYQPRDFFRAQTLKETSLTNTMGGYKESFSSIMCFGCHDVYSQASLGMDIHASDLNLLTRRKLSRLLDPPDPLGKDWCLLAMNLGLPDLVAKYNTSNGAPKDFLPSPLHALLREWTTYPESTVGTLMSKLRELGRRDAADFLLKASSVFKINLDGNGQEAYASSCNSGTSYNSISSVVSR
inactive: [3] 0.035 | [4] 0.013 | [5] 0.039

CYP2S1 isoform 2 (UniProt Q96SQ9)
inactive: [3] 0.033 | [4] -0.123

CHFR (UniProt Q96EP1)
inactive: [3] 0.027 | [4] -0.056

CLASP1 isoform 4 (UniProt Q7Z460)
inactive: [3] 0.056

DDAH1 (UniProt O94760)
inactive: [3] 0.005 | [4] 0.15 | [5] -0.072

CORO7 (UniProt P57737)
inactive: [3] 0.18 | [4] 0.165 | [5] 0.164

CSNK1A1 isoform 3 (UniProt P48729)
inactive: [4] 0.021

DALRD3 (UniProt Q5D0E6)
inactive: [3] 0.193 | [5] 0.137
